Compound activity from PubChem.
Many of the other results were omitted from the sample, so hits are more common in it than they were.
VCAM1 TNFa pot = enhances TNF alpha induced VCAM1 expression in HUVEC. HUVEC TNFa-stimulated VCAM-1 immunofluorescence, high-content imaging; scaled per plate to unstimulated/TNFa-only wells. 93,000 tested, 0.19% active. activation, % at 2 µM. AID 808;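 active = activation above the screen mean plus 3 SD, with well images confirming the hit on visual review, cut at about 28% in these data, passing the limit was not always enough; inconclusive = activation above that limit but images do not confirm it; inactive = activation not above that limit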;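 note: signal is the number of cytoplasmic VCAM-1 stained grains per positive cell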
VCAM1 pot confirm = potentiators of TNFa-induced VCAM1 expression, confirmation, imaging, HUVEC, triplicate retest. shares compounds with VCAM1 TNFa pot. HUVEC TNFa-stimulated VCAM-1 immunofluorescence imaging. activation, % at 2 µM. 230 tested, under 10 active. AID 1034;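 active = activation above 30% in triplicate retests at 2 µM, then confirmed by visual review of the well images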;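 note: scaled per plate between unstimulated and TNFa-stimulated DMSO control wells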
* hit, by the source's call; ? = inconclusive.

SMILES | VCAM1 TNFa pot | others
COC(=O)c1cc(C#N)c(Oc2ccc(F)cc2)nc1C | -7.6
C=CCNC(=O)CN1CCC(n2c(C)nc3cc(C(F)(F)F)ccc32)CC1 | 58.3* | VCAM1 pot confirm=-17.9
COc1ccc(NC2CC(=O)NC2=O)cc1 (stereo not drawn) | -5.9
COc1ccc(N2C(=O)CC(N3CCN(S(=O)(=O)c4c(F)cccc4F)CC3)C2=O)cc1OC (stereo not drawn) | 57.4* | VCAM1 pot confirm=-14.9
CC(=NCCCNC1CCCCC1)C1=C(O)CC(C)(C)CC1=O | ? | VCAM1 pot confirm=-7.8
CN1CCN(S(=O)(=O)c2ccc(Sc3nnc(-c4cccs4)n3-c3ccccc3)nc2)CC1 | 58.7* | VCAM1 pot confirm=-6.1
Cc1ccc(Cn2nnc3c(=O)n(CC(=O)N4CCN(c5ccccc5)CC4)cnc32)cc1 | 17.5
C=CCNC(=O)CCCOc1ccc(C)cc1 | 0.9
CC(NC(=O)c1ccc(Cl)cc1)c1nnc(SCc2ccc([N+](=O)[O-])cc2)n1C (stereo not drawn) | -4.1
COC(=O)c1ccc(CSc2nc(N3CCOCC3)c3c(c2C#N)CC(C)(C)OC3)o1 | -1.0
O=C1OC(Nc2ccc3ncccc3c2)c2ccccc21 (stereo not drawn) | -1.3
O=C(CN1C(=O)NC2(CCCCCCC2)C1=O)N1CCOCC1 | -8.4
CC(C)CN1C(=O)c2ccc(C(=O)Nc3nccs3)cc2C1=O | -24.4
Cc1nc2ccccc2n1CCCOc1ccccc1 | -61.9
COc1ccc(C(=O)/C=C(\C)NCc2ccc3c(c2)OCO3)cc1 | 13.0
CCOC(=O)C1=C(CSc2nc3c(cc2C#N)CN(C)CC3)OC(N)=C(C#N)C1c1ccccc1 (stereo not drawn) | -95.7
Cc1ccc(N(CC(=O)NCc2ccc3c(c2)OCO3)S(C)(=O)=O)cc1 | 7.6
O=C(Nc1ccc2oc(-c3ccccc3)nc2c1)c1ccc2c(c1)OCCO2 | 30.4* | VCAM1 pot confirm=-9.7
CC(C)NC1CS(=O)(=O)CC1O (stereo not drawn) | -100.0
COc1ccc(-n2ccnc2SCC(=O)Nc2ccccc2)cc1 | 80.8* | VCAM1 pot confirm=-11.6
CCOCC(=O)Nc1nnc(C2CCCCC2)s1 | -20.6
CN(C)S(=O)(=O)c1ccc(C(=O)Oc2ccccc2)cc1 | 7.4
Cc1cc(NC(=O)COC(=O)c2n[nH]c3ccccc23)no1 | -9.6
Cc1ncoc1C(=O)Nc1nccs1 | 4.4
O=C(CCSc1nnc(-c2ccco2)o1)Nc1ccccc1 | 44.1* | VCAM1 pot confirm=-15.8
SMILES | VCAM1 TNFa pot | others
O=S(=O)(Cc1cc(Sc2ccc(Cl)cc2)nc(-c2ccccc2)n1)c1ccccc1 | 50.1* | VCAM1 pot confirm=-20.0
O=C(CN1C(=O)NC2(CCCC2)C1=O)Nc1ccccc1F | 1.2
Cc1ccc(OCc2nnc(SCC(=O)N3CCOCC3)n2C)cc1 | -14.9
C=CCC(NCc1ccccc1)c1ccc(C)o1 (stereo not drawn) | -4.9
CCOC(=O)c1ccc(NC(=O)CSc2nnc(COc3ccccc3)n2C)cc1 | 10.9
COC(=O)C1=C(C)N(c2ccc(F)cc2)C(=O)C1 | -6.6
CC(=O)c1ccc(NC(=O)C2CCC(C)NC2=O)cc1 (stereo not drawn) | 3.6
O=S(=O)(c1ccc(Cl)c(Cl)c1)c1snnc1-c1ccccc1 | -95.7
Oc1c(Cl)cc(Cl)cc1/C=N/c1nccs1 | 7.1
COC(=O)c1ccc(Oc2nc(NC(C)C)nc(N(C)C)n2)cc1 | 27.3
N#Cc1nc(-c2ccc(OCc3ccccc3)cc2)oc1N1CCOCC1 | -1.0
COc1ccc(C(=O)Nc2cccnc2)cc1S(=O)(=O)N1CCOCC1 | -5.4
CC1N/C(=C\C(=O)c2ccccc2)N(O)C1(C)C (stereo not drawn) | -6.4
COc1ccc2c(C(=O)CN(C)C3CCCCC3)c[nH]c2c1 | -7.4
CCCC(=O)NCCCc1nc2ccccc2n1CCC | -3.7
CCN1CCN(C(c2cc(OC)c(OC)c(OC)c2)c2nnnn2C(C)C)CC1 (stereo not drawn) | -3.3
CCN1C(=O)/C(=C/c2cn(C)nc2C)SC1=S | 53.4* | VCAM1 pot confirm=-4.9
C/C=C(\C)CN1CCN(c2ccc(C)cc2)CC1 | -7.9
Cc1cc(C)c2nc(SCC(=O)N3CC(=O)Nc4ccccc43)c(C#N)cc2c1 | -99.6
CCNc1nc(NC(C)C)nc(Oc2ccc(OCCOc3ccc(C)cc3)nn2)n1 | 38.4* | VCAM1 pot confirm=2.0
CCOC(=O)CNC(=O)c1cc(C)oc1C | -2.6
COc1ccc2oc(=O)c(C(C)=O)cc2c1 | 1.7
CC1CCCC(NC(=O)Cc2ccc(Br)cc2)C1C (stereo not drawn) | -12.6
CCOC(=O)Cc1csc(NC(=O)COc2ccccc2OCC)n1 | 4.2
Cc1cccc(C2Nc3ccccc3C(=O)N2c2ccc(F)cc2)n1 (stereo not drawn) | 6.7
SMILES | VCAM1 TNFa pot | others
Cn1c(CN2CCOCC2)nnc1SCC(=O)NC1CCCCC1 | ? | VCAM1 pot confirm=-16.9
OCCN(Cc1ccccc1)Cc1ccc(C(F)(F)F)cc1 | -9.5
Cc1nn(-c2ccc3nnc(Br)n3n2)c(C)c1Br | -6.9
O=C1OC(N2CCN(C(=O)C3CCCO3)CC2)c2ccccc21 (stereo not drawn) | 1.0
COCCn1c(C23CC4CC(CC(C4)C2)C3)n[nH]c1=S | -27.0
CC1CCCC(N2CCN(C(=O)c3cccc(F)c3)CC2)C1 (stereo not drawn) | 9.5
CCn1c(SCC(=O)N2CCN(c3cccc(Cl)c3)CC2)nc2ccccc2c1=O | -96.1
CCN(CC)c1ccc(C2CC(=O)Nc3cc(OC)c(OC)cc32)cc1 (stereo not drawn) | -24.0
Cc1cc(C(=O)OCC(=O)NC2CCCCC2)c(C)o1 | -16.4
Brc1ccc(-c2nc(N/N=C/c3cccnc3)c3ccccc3n2)cc1 | -41.0
CCOC(=O)c1cc(CC)sc1NC(=O)Cc1ccccc1 | 34.9* | VCAM1 pot confirm=-8.9
CCN(CC)S(=O)(=O)c1ccc(NC(=O)C(C)N(c2ccccc2)S(C)(=O)=O)cc1 (stereo not drawn) | 37.7
COC1(OC)C(/C=C/c2ccc(C)cc2)C(C#N)(C#N)C1(OC)OC (stereo not drawn) | -5.0
O=c1c(Cl)c(NCCO)ncn1-c1ccccc1 | -9.0
O=C(CSc1ccc2nnc(-c3ccccc3)n2n1)N1CCN(c2ccccc2)CC1 | -8.5
CCOC(=O)C1=C(c2cccc(F)c2)NC(=S)NC1C (stereo not drawn) | -6.1
CNC(=S)N1N=C(c2ccc(Br)cc2)CC1c1ccc(Br)cc1 (stereo not drawn) | 69.0* | VCAM1 pot confirm=0.0
O=C(Cn1nc(Cc2ccncc2)c2ccccc2c1=O)N1CCc2ccccc2C1 | -2.7
COc1ccccc1N(CC(=O)NCCSc1ccccc1)S(C)(=O)=O | ? | VCAM1 pot confirm=-1.4
COc1cc2cc(Br)cc(Br)c2nc1C | -8.5
COc1ccc2c(c1OC)C(=O)OC2CC(=O)c1ccc2c(c1)OCO2 (stereo not drawn) | -7.7
COc1ccc(S(=O)(=O)N2CCN(Cc3cccc(Cl)c3)CC2)cc1 | ? | VCAM1 pot confirm=-16.8
CC(=O)c1c(C)cc(C)c(CSc2nnc(-c3ccco3)o2)c1C | 15.7
CNc1nc(SCc2ccccc2)nc(N2CCOCC2)n1 | -8.6
O=C(NCc1cccs1)C1CCCN1S(=O)(=O)c1ccccc1F (stereo not drawn) | -3.4
c1ccc(CC2CCN(c3nc(N4CCOCC4)nc(N4CCOCC4)n3)CC2)cc1 | -20.8
O=C(CC12CC3CC(CC(C3)C1)C2)NCC(=O)N1CCc2ccccc2C1 | 1.2
Cc1ccccc1-c1nc(Cc2ccccc2)no1 | 9.0
